These results are taken from PubChem BioAssay.

Unmarked numbers belong to inactive results. No rule for the calls is given here.

What is called remaining activity is the signal under treatment as a percentage of the control signal.

One experiment concerns Aerobactin synthetase IucA (Klebsiella pneumoniae hvKP1). In words: Biochemical IucA enzyme inhibition primary screen of the Spectrum library (AID 1346200).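 Also: 100% = wells without compound and 0% = wells lacking enzyme.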 Conditions: malachite green pyrophosphate, A620, at 8 µM, hits give low values.
With `Nc1c2c(nc3ccccc13)CCCC2O` (stereo not given), the activity remaining was 105%.
Take `CC1COc2c(N3CCN(C)CC3)c(F)cc3c(=O)c(C(=O)O)cn1c23` (stereo not given): the activity remaining is 92.3%.
On the same count and under the same terms, for `N[C@@H](C(=O)N[C@@H]1C(=O)N2C(C(=O)O)=C(Cl)CS[C@H]12)c1ccccc1` the value was 103%; for `CN1CCN(C2=Nc3ccccc3Oc3ccc(Cl)cc32)CC1`, 120%.
Consider `CC(C[N+](C)(C)C)OC(N)=O` (stereo not given), for which the activity remaining was 116%.
In the case of `CN=C(N)NCCC[C@H](N)C(=O)O`, the activity remaining was 116%.
Take `CCN(CC)CCNC(=O)c1cc(S(C)(=O)=O)ccc1OC`: the activity remaining is 120%.
Consider `O=C(c1ccc(F)cc1)C1CCN(CCn2c(=O)[nH]c3ccccc3c2=O)CC1`, for which the activity remaining is 120%.
Regarding `CCC1(C)CC(=O)NC1=O` (stereo not given), the activity remaining was 123%.
Take `CCN(CC)C(=S)SSC(=S)N(CC)CC`: the activity remaining was 90.4%.
Turning to `CC(CCc1ccccc1)NCC(O)c1ccc(O)c(C(N)=O)c1` (stereo not given), the activity remaining is 121%.
Consider `CCn1nc(C(=O)O)c(=O)c2cc3c(cc21)OCO3`, for which the activity remaining was 112%.
As to `CCN(CC)CCOC(=O)C1(C2CCCCC2)CCCCC1`, the activity remaining was 125%.
Turning to `CC[N+](CC)(CC)CCOc1cccc(OCC[N+](CC)(CC)CC)c1OCC[N+](CC)(CC)CC`, the activity remaining was 96.2%.
In the case of `CCOC(=O)N1CCC(=C2c3ccc(Cl)cc3CCc3cccnc32)CC1`, the activity remaining is 116%.
Consider `O=c1cc(-c2ccc(O)cc2)oc2cc(O)cc(O)c12`, for which the activity remaining was 113%.
For the compound `CC/C(=C(\c1ccccc1)c1ccc(OCCN(C)C)cc1)c1ccccc1`, the activity remaining was 118%.
`CCN(CC)CCCC(C)Nc1c2ccc(Cl)cc2nc2ccc(OC)cc12` (stereo not given): the activity remaining was 93.4%.
On the same count and under the same terms, next, `NCCCS(=O)(=O)O`: 104%; `CNCCC=C1c2ccccc2CCc2ccccc21`: 122%.
As to `C[C@H]1c2cccc(O)c2C(O)=C2C(=O)[C@]3(O)C(O)=C(C(N)=O)C(=O)[C@@H](N(C)C)[C@@H]3[C@@H](O)[C@@H]21`, the activity remaining was 93.8%.
With `CN(C)[C@@H]1C(=O)C(C(N)=O)=C(O)[C@@]2(O)C(=O)C3=C(O)c4c(O)ccc(Cl)c4[C@@H](O)[C@H]3C[C@@H]12`, the activity remaining was 97%.
For `CC(C)C(=O)Nc1ccc([N+](=O)[O-])c(C(F)(F)F)c1`, the activity remaining was 115%.
Still for that read-out and setting: next, `Oc1ccc(/C=C/c2cc(O)cc(O)c2)cc1`: 110%; `CN(C)CCCN1c2ccccc2Sc2ccc(Cl)cc21`: 115%.
For the compound `CC(C)[N+](C)(CCOC(=O)C1c2ccccc2Oc2ccccc21)C(C)C`, the activity remaining is 105%.
As to `COC(=O)C1=C(C)NC(C)=C(C(=O)OCCN(C)Cc2ccccc2)C1c1cccc([N+](=O)[O-])c1` (stereo not given), the activity remaining was 107%.
In the case of `CN1Cc2c(N)cccc2C(c2ccccc2)C1` (stereo not given), the activity remaining is 119%.
Take `N=C(N)c1ccc(OCCCCCOc2ccc(C(=N)N)cc2)cc1`: the activity remaining was 98.2%.
Consider `CN(C)CCCN1c2ccccc2CCc2ccccc21`, for which the activity remaining was 107%.
With `CCOC(=O)C1=C[C@]2(CC)CCCN3CCc4c(n1c1ccccc41)[C@@H]32`, the activity remaining is 108%.
For the compound `Oc1ccc(O)cc1`, the activity remaining was 121%.
For `NC(N)=NC(=O)c1nc(Cl)c(N)nc1N`, the activity remaining is 118%.
Turning to `C=CCc1ccccc1OCC(O)CNC(C)C` (stereo not given), the activity remaining was 110%.
Same read-out and setting: for `NS(=O)(=O)c1cc2c(cc1Cl)NC=NS2(=O)=O` the value was 113%; for `CC(=O)N[C@@H](CS)C(=O)O`, 110%; for `O=c1[nH]cnc2[nH]ncc12`, 99.3%.
For the compound `Cc1scc2c1N(C(=O)CN1CCN(C)CC1)c1ccccc1NC2=O`, the activity remaining was 117%.
With `Nc1ncn([C@@H]2O[C@H](CO)[C@@H](O)[C@H]2O)c(=O)n1`, the activity remaining is 104%.
In the case of `Cc1ccccc1C(OCCN(C)C)c1ccccc1` (stereo not given), the activity remaining was 100%.

For the next experiment, the system named is Aerobactin synthetase IucA (Klebsiella pneumoniae, hypervirulent). Briefly: IucA enzyme inhibition, biochemical, LOPAC library, absorbance readout (AID 1346212).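 Also: 100% = no compound wells and 0% = no enzyme wells.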 Conditions: IucA enzyme assay, absorbance (OD) readout; hits give low values;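 tested at 8 µM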.
On to `Nc1c2c(nc3ccccc13)CCCC2O` (stereo not given), for which the remaining activity is 101%.
With `CC1COc2c(N3CCN(C)CC3)c(F)cc3c(=O)c(C(=O)O)cn1c23` (stereo not given), the remaining activity is 118%.
Turning to `N[C@@H](C(=O)N[C@@H]1C(=O)N2C(C(=O)O)=C(Cl)CS[C@H]12)c1ccccc1`, the remaining activity is 120%.
The same measure, in the same setting: next, `CN1CCN(C2=Nc3ccccc3Oc3ccc(Cl)cc32)CC1`: 110%; `CC(C[N+](C)(C)C)OC(N)=O` (stereo not given): 114%; `CN=C(N)NCCC[C@H](N)C(=O)O`: 111%.
In the case of `CCN(CC)CCNC(=O)c1cc(S(C)(=O)=O)ccc1OC`, the remaining activity is 104%.
`O=C(c1ccc(F)cc1)C1CCN(CCn2c(=O)[nH]c3ccccc3c2=O)CC1`: the remaining activity was 73.1%.
Consider `CCC1(C)CC(=O)NC1=O` (stereo not given), for which the remaining activity was 85.2%.
Regarding `CCN(CC)C(=S)SSC(=S)N(CC)CC`, the remaining activity was 89.3%.
On the same count and under the same terms, for `CC(CCc1ccccc1)NCC(O)c1ccc(O)c(C(N)=O)c1` (stereo not given) the value was 112%.
For the compound `CCn1nc(C(=O)O)c(=O)c2cc3c(cc21)OCO3`, the remaining activity was 111%.
As to `CCN(CC)CCOC(=O)C1(C2CCCCC2)CCCCC1`, the remaining activity is 92.7%.
As to `CC[N+](CC)(CC)CCOc1cccc(OCC[N+](CC)(CC)CC)c1OCC[N+](CC)(CC)CC`, the remaining activity is 111%.
As for `CCOC(=O)N1CCC(=C2c3ccc(Cl)cc3CCc3cccnc32)CC1`, the remaining activity is 112%.
Take `O=c1cc(-c2ccc(O)cc2)oc2cc(O)cc(O)c12`: the remaining activity is 107%.
The same measure, in the same setting: for `CC/C(=C(\c1ccccc1)c1ccc(OCCN(C)C)cc1)c1ccccc1` the value was 107%; for `CCN(CC)CCCC(C)Nc1c2ccc(Cl)cc2nc2ccc(OC)cc12` (stereo not given), 115%.
Consider `NCCCS(=O)(=O)O`, for which the remaining activity was 111%.
With `CNCCC=C1c2ccccc2CCc2ccccc21`, the remaining activity was 113%.
The same measure, in the same setting: for `C[C@H]1c2cccc(O)c2C(O)=C2C(=O)[C@]3(O)C(O)=C(C(N)=O)C(=O)[C@@H](N(C)C)[C@@H]3[C@@H](O)[C@@H]21` the value was 104%.
For the compound `CN(C)[C@@H]1C(=O)C(C(N)=O)=C(O)[C@@]2(O)C(=O)C3=C(O)c4c(O)ccc(Cl)c4[C@@H](O)[C@H]3C[C@@H]12`, the remaining activity is 92.3%.
As to `CC(C)C(=O)Nc1ccc([N+](=O)[O-])c(C(F)(F)F)c1`, the remaining activity was 97.1%.
For `Oc1ccc(/C=C/c2cc(O)cc(O)c2)cc1`, the remaining activity is 75.6%.
On to `CN(C)CCCN1c2ccccc2Sc2ccc(Cl)cc21`, for which the remaining activity is 110%.
Still for that read-out and setting: next, `CC(C)[N+](C)(CCOC(=O)C1c2ccccc2Oc2ccccc21)C(C)C`: 92.2%.
As to `COC(=O)C1=C(C)NC(C)=C(C(=O)OCCN(C)Cc2ccccc2)C1c1cccc([N+](=O)[O-])c1` (stereo not given), the remaining activity was 109%.
Regarding `CN1Cc2c(N)cccc2C(c2ccccc2)C1` (stereo not given), the remaining activity is 109%.
For `N=C(N)c1ccc(OCCCCCOc2ccc(C(=N)N)cc2)cc1`, the remaining activity was 122%.
As for `CN(C)CCCN1c2ccccc2CCc2ccccc21`, the remaining activity was 90.4%.
Take `CCOC(=O)C1=C[C@]2(CC)CCCN3CCc4c(n1c1ccccc41)[C@@H]32`: the remaining activity is 100%.
Consider `Oc1ccc(O)cc1`, for which the remaining activity is 105%.
On the same count and under the same terms, for `NC(N)=NC(=O)c1nc(Cl)c(N)nc1N` the value was 105%.
`C=CCc1ccccc1OCC(O)CNC(C)C` (stereo not given): the remaining activity is 91.4%.
Turning to `NS(=O)(=O)c1cc2c(cc1Cl)NC=NS2(=O)=O`, the remaining activity was 123%.
Turning to `CC(=O)N[C@@H](CS)C(=O)O`, the remaining activity was 108%.
On the same count and under the same terms, for `O=c1[nH]cnc2[nH]ncc12` the value was 110%; for `Cc1scc2c1N(C(=O)CN1CCN(C)CC1)c1ccccc1NC2=O`, 105%.
On the same count and under the same terms, for `Nc1ncn([C@@H]2O[C@H](CO)[C@@H](O)[C@H]2O)c(=O)n1` the value was 112%; for `Cc1ccccc1C(OCCN(C)C)c1ccccc1` (stereo not given), 117%.
